# Experimental data published in PubChem BioAssay (Tox21).
# Inconclusive results are not listed. Where a call stands in place of a potency, no number is given. A number with no mark means an inactive call. Active and inactive are the calls of the source. Unless noted, calls come from the whole dose curve; as a rule, active = well fitted curve in the direction sought with a large enough effect in the repeat runs; inconclusive = weak or mixed curves; inactive = no such curve, though single readings can be large; an effect the other way counts as inactive or inconclusive.
# Legend:
# [1] = qHTS assay to identify small molecule agonists of the peroxisome proliferator-activated receptor delta (PPARd) signaling pathway - cell viability counter screen (AID 743211); note: nearly all actives have a fitted effect of over 55% in size
# Summary of the method: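 Multiplexed format: after the 2 h room-temperature LiveBLAzer B/G FRET step, CellTiter-Glo was added to the same wells. Luminescence after 30 min gave cell viability; compound exposure was 17 h at 37C.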
# [2] = molecular target: Peroxisome proliferator-activated receptor delta (Homo sapiens) (UniProt Q03181); test: qHTS assay to identify small molecule agonists of the peroxisome proliferator-activated receptor delta (PPARd) signaling pathway (AID 743212; calls by dose curve)
# Sequence of Peroxisome proliferator-activated receptor delta (Homo sapiens) (Q03181 whole entry, looked up): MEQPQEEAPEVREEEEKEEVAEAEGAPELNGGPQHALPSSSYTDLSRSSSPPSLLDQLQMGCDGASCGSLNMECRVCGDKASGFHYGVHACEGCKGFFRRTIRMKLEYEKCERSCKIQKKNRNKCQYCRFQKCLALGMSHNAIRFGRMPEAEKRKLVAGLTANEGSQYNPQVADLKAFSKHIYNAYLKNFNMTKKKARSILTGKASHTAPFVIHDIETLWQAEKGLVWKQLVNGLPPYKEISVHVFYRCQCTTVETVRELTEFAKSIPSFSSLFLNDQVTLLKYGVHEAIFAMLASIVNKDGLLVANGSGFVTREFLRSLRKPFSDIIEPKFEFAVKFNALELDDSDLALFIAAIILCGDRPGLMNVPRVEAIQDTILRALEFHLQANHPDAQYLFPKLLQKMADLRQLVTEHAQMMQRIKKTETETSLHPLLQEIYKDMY
# Summary of the method: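 Beta-lactamase reporter readout: a ratiometric FRET signal from the LiveBLAzer substrate after 2 h at room temperature. Compound exposure at 37 °C in PPARδ-bla HEK293H cells driven by an upstream activator sequence.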
# [3] = molecular target: Peroxisome proliferator-activated receptor delta (Homo sapiens) (UniProt Q03181); test: qHTS assay to identify small molecule antagonists of the peroxisome proliferator-activated receptor delta (PPARd) signaling pathway (AID 743215; active = well fitted inhibition curve with a large enough effect in the signal ratio in the repeat runs, not every such curve was filed as active; the % refers to the signal ratio;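 note: cells stimulated with agonist L165041 at 300 nM final during compound exposure; series mostly up to about 62 µM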)
# Summary of the method: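 Cells: HEK293H with a UAS-driven beta-lactamase reporter responsive to PPARd. Compounds were co-added with L165041 (300 nM, final) and incubated 17 h at 37 C before a 2 h room-temperature FRET substrate step and fluorescence reading.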
# [4] = qHTS assay to identify small molecule agonists of the farnesoid-X-receptor (FXR) signaling pathway - cell viability counter screen (AID 743218); note: nearly all actives have a fitted effect of over 45% in size; note: potency is the fitted concentration of half-maximal effect
# Summary of the method: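 Cells were seeded, left 5 h at 37 C and 5% CO2, then dosed with compound in DMSO for 16 h. After the beta-lactamase FRET read, CellTiter-Glo was added and luminescence measured 30 min later.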
# [5] = qHTS assay to identify small molecule antagonists of the farnesoid-X-receptor (FXR) signaling pathway - cell viability counter screen (AID 743221; active = well fitted cell-killing curve with a large enough effect in the repeat runs, not every such curve was filed as active; note: nearly all actives have a fitted effect of over 50% in size; note: potency is the fitted concentration of half-maximal effect)
# Summary of the method: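 CellTiter-Glo, 30 min RT, luminescence; same wells as the LiveBLAzer FRET read. Cells: FXR-UAS-bla HEK 293T. Treatment: compound with chenodeoxycholic acid 50 uM final, 16 h at 37 C.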
# [6] = molecular target: Vitamin D3 receptor (Homo sapiens) (UniProt P11473); test: qHTS assay to identify small molecule agonists of the vitamin D receptor (VDR) signaling pathway (AID 743222; calls by dose curve)
# Sequence of Vitamin D3 receptor (Homo sapiens) (P11473 whole entry, looked up): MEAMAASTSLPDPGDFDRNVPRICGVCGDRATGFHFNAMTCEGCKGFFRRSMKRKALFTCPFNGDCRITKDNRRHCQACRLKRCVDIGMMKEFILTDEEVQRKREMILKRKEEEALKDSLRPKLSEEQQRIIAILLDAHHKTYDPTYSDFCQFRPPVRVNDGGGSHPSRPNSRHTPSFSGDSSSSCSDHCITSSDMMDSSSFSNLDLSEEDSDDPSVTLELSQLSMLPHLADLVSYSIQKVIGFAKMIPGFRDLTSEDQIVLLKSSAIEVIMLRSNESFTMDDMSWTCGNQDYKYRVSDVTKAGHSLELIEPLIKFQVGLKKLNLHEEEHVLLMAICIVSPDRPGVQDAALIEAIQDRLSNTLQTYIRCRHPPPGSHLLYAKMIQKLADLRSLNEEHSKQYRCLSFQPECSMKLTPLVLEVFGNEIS
# Summary of the method: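 Cells carrying a VDR-driven beta-lactamase reporter are seeded at 2,000 per well and rested 4 h. Compounds in DMSO are added for 16 h at 37C, and FRET substrate fluorescence is measured after 2 h at room temperature.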
# [7] = qHTS assay to identify small molecule agonists of the vitamin D receptor (VDR) signaling pathway - cell viability counter screen (AID 743224); note: series mostly up to about 63 µM; nearly all actives have a fitted effect of over 50% in size
# Summary of the method: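 Cells: VDR-bla, 2,000/well, settled 4 h. Treatment: compounds in DMSO, 16 h, 37C/5% CO2. Readout: CellTiter-Glo luminescence after 30 min RT.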
# [8] = qHTS assay to identify small molecule antagonists of the vitamin D receptor (VDR) signaling pathway - cell viability counter screen (AID 743225); note: nearly all actives have a fitted effect of over 50% in size
# Summary of the method: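 Cytotoxicity toward the VDR-bla HEK 293T line was scored by ATP-based CellTiter-Glo luminescence, read in the wells already used for the beta-lactamase readout after 16 h compound treatment under 3 nM 1-alpha,25-dihydroxyvitamin D3 stimulation.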
# [9] = qHTS assay to identify small molecule agonists of the NFkB signaling pathway (AID 1159509; active = well fitted curve in the direction sought with a large enough effect in the signal ratio in the repeat runs, not every such curve was filed as active; the % refers to the signal ratio; note: series mostly up to about 61 µM)
# Summary of the method: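 Pathway activation was measured in ME-180 cells stably expressing beta-lactamase under NF-kB response element control. Substrate cleavage was read as the 460/530 nm emission shift after 5 hr compound incubation.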
# [10] = qHTS assay to identify small molecule agonists of the NFkB signaling pathway - cell viability counter screen (AID 1159515; calls by dose curve; note: series mostly up to about 61 µM; nearly all actives have a fitted effect of over 55% in size)
# Summary of the method: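 Cells are seeded (2,000 NFkB-bla ME-180 per well), rested overnight, and dosed with DMSO-dissolved compounds for 5 hr at 37 C. Viability is then read by CellTiter-Glo luminescence after 30 min at room temperature.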
# [11] = qHTS assay to identify small molecule agonists of the endoplasmic reticulum stress response signaling pathway (AID 1159516; active = well fitted activation curve with a large enough effect in the signal ratio in the repeat runs, not every such curve was filed as active; the % refers to the signal ratio)
# Summary of the method: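 Cells are seeded at 1,500 per well and incubated overnight. Compounds in DMSO are added for 5 hr at 37 C, then beta-lactamase FRET substrate for 2 hr at room temperature, and fluorescence at 460 and 530 nm is measured.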
# [12] = qHTS assay to identify small molecule agonists of the endoplasmic reticulum stress response signaling pathway - cell viability counter screen (AID 1159517; calls by dose curve;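 note: HeLa cells carrying an ER stress response element beta-lactamase reporter; series mostly up to about 61 µM; nearly all actives have a fitted effect of over 50% in size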)
# Summary of the method: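 ESRE-bla HeLa cells (1,500/well) were plated overnight at 37 C and exposed to compounds for 5 hr. After the 2 hr beta-lactamase substrate read, CellTiter-Glo went into the same wells, and luminescence was read after 30 min at room temperature.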
# [13] = qHTS assay to identify small molecule antagonists of the retinoid-related orphan receptor gamma (ROR-gamma) signaling pathway - cell viability counter screen (AID 1159520); note: nearly all actives have a fitted effect of over 50% in size
# Summary of the method: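 Cytotoxicity was read from cellular ATP (CellTiter-Glo luminescence) after 16 hr at 37 C with 1 uM doxycycline induction. The inducer was added 2 hr after compound transfer to Tet-on ROR gamma CHO cells.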
# [14] = molecular target: Nuclear receptor ROR-gamma (Homo sapiens) (UniProt P51449); test: qHTS assay to identify small molecule antagonists of the retinoid-related orphan receptor gamma (ROR-gamma) signaling pathway (AID 1159521; note: nearly all actives have a fitted effect of over 50% in size; note: potency is the fitted concentration of half-maximal effect)
# Summary of the method: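 Readout: ONE-Glo luciferase luminescence, 30 min at room temperature. System: Tet-on RORγ CHO, RORE-LUC. Sequence: compound 2 h, doxycycline 1 uM final, 16 h at 37 C.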
# [15] = qHTS assay to identify small molecule agonists of the AP-1 signaling pathway (AID 1159526; calls by dose curve)
# [16] = qHTS assay to identify small molecule antagonists of the peroxisome proliferator-activated receptor delta (PPARd) signaling pathway - cell viability counter screen (AID 743213); note: nearly all actives have a fitted effect of over 50% in size
# Summary of the method: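 HEK293H cells with the PPARd UAS-bla reporter, co-treated 17 h at 37 C with compounds and L165041 (300 nM final), were lysed with CellTiter-Glo. Luminescence indicated viable cell content.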
# [17] = molecular target: Bile acid receptor (Homo sapiens) (UniProt Q96RI1); test: qHTS assay to identify small molecule antagonists of the farnesoid-X-receptor (FXR) signaling pathway (AID 743217; active = well fitted inhibition curve with a large enough effect in the signal ratio in the repeat runs, not every such curve was filed as active; the % refers to the signal ratio)
# Sequence of Bile acid receptor (Homo sapiens) (Q96RI1 whole entry, looked up): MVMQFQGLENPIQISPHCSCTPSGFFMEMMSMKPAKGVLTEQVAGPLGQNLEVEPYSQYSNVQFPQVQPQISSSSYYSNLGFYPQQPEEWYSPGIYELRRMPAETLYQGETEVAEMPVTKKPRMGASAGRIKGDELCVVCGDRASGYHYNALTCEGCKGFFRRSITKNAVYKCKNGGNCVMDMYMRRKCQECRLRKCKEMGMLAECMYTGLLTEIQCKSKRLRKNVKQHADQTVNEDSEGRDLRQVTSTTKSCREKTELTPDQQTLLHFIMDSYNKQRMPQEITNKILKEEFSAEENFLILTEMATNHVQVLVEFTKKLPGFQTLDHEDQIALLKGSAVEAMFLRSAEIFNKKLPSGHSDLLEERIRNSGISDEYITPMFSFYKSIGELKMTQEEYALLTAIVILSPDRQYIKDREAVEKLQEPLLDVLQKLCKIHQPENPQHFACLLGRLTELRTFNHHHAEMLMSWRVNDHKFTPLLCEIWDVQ
# Summary of the method: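 Cells carrying a UAS-driven beta-lactamase reporter (GeneBLAzer FXR-UAS-bla HEK 293T) were plated and rested 5 h at 37 °C. Compounds in DMSO were added alongside chenodeoxycholic acid agonist at 50 uM final and left 16 h at 37 °C before FRET substrate readout.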
# [18] = molecular target: Bile acid receptor (Homo sapiens) (UniProt Q96RI1); test: qHTS assay to identify small molecule agonists of the farnesoid-X-receptor (FXR) signaling pathway (AID 743220; active = well fitted activation curve with a large enough effect in the signal ratio in the repeat runs, not every such curve was filed as active; the % refers to the signal ratio)
# Summary of the method: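 FXR-UAS-bla HEK 293T cells carrying a UAS-driven beta-lactamase reporter were plated for 5 h at 37C/5% CO2, then exposed to DMSO-dissolved Tox21 10K compounds for 16 h at 37C. A LiveBLAzer B/G FRET substrate was loaded for 2 h at room temperature before fluorescence reading.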
# [19] = qHTS assay to identify small molecule agonists of the AP-1 signaling pathway - cell viability counter screen (AID 1159525; calls by dose curve; note: nearly all actives have a fitted effect of over 55% in size)
# Summary of the method: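 Intracellular ATP by Cell Titer Glo luminescence (30 min, RT) in the same ME-180 AP-1-bla wells after the 5 h compound exposure at 37 °C. Normalised to tetra n-octyl ammonium bromide and DMSO controls.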
# [20] = molecular target: Vitamin D3 receptor (Homo sapiens) (UniProt P11473); test: qHTS assay to identify small molecule antagonists of the vitamin D receptor (VDR) signaling pathway (AID 743223; active = well fitted inhibition curve with a large enough effect in the signal ratio in the repeat runs, not every such curve was filed as active; the % refers to the signal ratio)
# Summary of the method: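 After VDR-bla cells are plated and left 4 h at 37C, DMSO-dissolved compounds and 3 nM (final) calcitriol agonist are added. Incubation continues 16 h at 37C; FRET beta-lactamase substrate then develops 2 h at room temperature.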
Compound,Potency [1],Potency [2],outcome [3],Potency [4],Potency [5],outcome [6],outcome [7],outcome [8],outcome [9],outcome [10],outcome [11],outcome [12],Potency [13],Potency [14],Potency [15],Potency [16],outcome [17],outcome [18],outcome [19],outcome [20]
CCCCC(CC)COCCC#N (stereo not given),inactive,inactive,inactive,inactive,inactive,inactive,inactive,inactive,inactive,inactive,inactive,inactive,inactive,inactive,inactive,,,,,
Nc1ccc(-c2ccc(F)cc2)cc1,inactive,inactive,,,inactive,inactive,inactive,inactive,inactive,inactive,inactive,inactive,inactive,inactive,inactive,inactive,inactive,inactive,,
CC1=C(C)C(=O)C(CCCCC#CCCCC#CCO)=C(C)C1=O,,,,inactive,inactive,,inactive,inactive,inactive,inactive,inactive,inactive,inactive,29.8 µM (active),inactive,inactive,inactive,,inactive,
CC(=O)c1ccc(Cl)c(Cl)c1Cl,inactive,,,inactive,inactive,inactive,inactive,inactive,inactive,inactive,inactive,inactive,inactive,inactive,inactive,inactive,,,,inactive
CCCCCCCCS,inactive,inactive,inactive,inactive,inactive,inactive,inactive,inactive,inactive,inactive,inactive,inactive,inactive,inactive,inactive,inactive,inactive,inactive,,inactive
CCC(C)CCCC(C)(C)O (stereo not given),inactive,inactive,inactive,inactive,inactive,inactive,inactive,inactive,inactive,inactive,inactive,inactive,inactive,inactive,inactive,inactive,,,,
O=C(NC1CCN(CCc2c[nH]c3ccccc23)CC1)c1ccccc1,inactive,,,inactive,inactive,,,inactive,inactive,inactive,inactive,inactive,inactive,inactive,,inactive,,,inactive,
C=CC(C)(O)CC/C=C(/C)CCC=C(C)C (stereo not given),inactive,inactive,inactive,,,,inactive,inactive,inactive,inactive,inactive,inactive,inactive,inactive,inactive,inactive,inactive,,,
c1ccc(CCNc2nc(-c3ccccc3)cs2)cc1,inactive,inactive,inactive,inactive,inactive,inactive,inactive,inactive,inactive,inactive,inactive,inactive,inactive,inactive,,inactive,,,inactive,inactive
Cc1c(Cl)cccc1Nc1ccccc1C(=O)O,inactive,,,inactive,inactive,,inactive,inactive,inactive,inactive,inactive,inactive,inactive,inactive,inactive,inactive,inactive,inactive,,
O=C(c1ccco1)N1CCNCC1,inactive,inactive,inactive,inactive,inactive,,inactive,inactive,inactive,inactive,inactive,inactive,inactive,inactive,,inactive,inactive,,inactive,
O=C(Cl)c1ccc(F)c(Cl)c1,inactive,inactive,inactive,inactive,inactive,inactive,inactive,inactive,inactive,inactive,inactive,inactive,inactive,inactive,inactive,inactive,,,,inactive
O=C(O)c1ccccc1-n1cc(C(=O)O)c(=O)c2cc(Nc3c(F)cc(F)cc3Cl)c(Cl)cc21,inactive,inactive,inactive,inactive,,inactive,inactive,,inactive,inactive,inactive,inactive,inactive,inactive,inactive,inactive,inactive,inactive,,inactive
Cc1cc(C)c(C)c(O)c1,inactive,inactive,inactive,inactive,,inactive,inactive,inactive,inactive,inactive,inactive,inactive,inactive,inactive,,,,,inactive,inactive
CCc1c(C)[nH]c2c1C(=O)C(CN1CCOCC1)CC2 (stereo not given),inactive,inactive,inactive,inactive,inactive,inactive,inactive,inactive,inactive,inactive,inactive,inactive,inactive,inactive,,inactive,inactive,inactive,inactive,inactive
NCCOCCOCCN,,,,6.92 µM (active),19.5 µM (active),inactive,inactive,inactive,inactive,inactive,inactive,inactive,inactive,inactive,inactive,inactive,,,inactive,
c1ccc(CN(Cc2ccccc2)Cc2ccccc2)cc1,,,,inactive,inactive,inactive,,inactive,inactive,inactive,inactive,inactive,inactive,inactive,inactive,inactive,,,inactive,inactive
